Only some compounds are listed: those with a hit (about 4.1% of all), similar ones and a draw of the others.
DUSP3 inh = blocks human VHR1 dual specificity phosphatase; P51452; recombinant VHR phosphatase, pNPP absorbance; inhibition, % at 13.3 µM; hit rate 0.52% among 290,000; AID 1654; in the data active = inhibition above about 50%
Target sequence (P51452 whole entry, looked up): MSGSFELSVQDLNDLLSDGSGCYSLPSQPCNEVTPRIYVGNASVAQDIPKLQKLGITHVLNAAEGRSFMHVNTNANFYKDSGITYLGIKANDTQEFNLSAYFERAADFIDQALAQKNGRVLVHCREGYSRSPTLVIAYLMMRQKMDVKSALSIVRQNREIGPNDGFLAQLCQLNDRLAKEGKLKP
BoNT F protease = blocks Botulinum neurotoxin F light chain protease; hit rate 0.22% among 360,000; inhibition, % at 10 µM; AID 588497; Multiplex microsphere protease cleavage assay, flow cytometry; in the data active = inhibition above about 35%, passing the limit was not always enough; inconclusive = no clear call, values can overlap the other calls; also: plate controls were buffer without enzyme for full effect and enzyme alone for no effect
BoNT-A LC inh2 = inhibitors of Botulinum neurotoxin A light chain protease. multiplex microsphere protease substrate cleavage, flow cytometry. inhibition, % at 10 µM. hit rate 0.17% among 360,000; also: plate controls were buffer without enzyme for full effect and enzyme alone for no effect
MazF activator = activators of E. coli MazEF toxin-antitoxin RNase; FAM/BHQ RNA-DNA oligo cleavage fluorescence, 5 h; P0AE70; activation, % at 20 µM; AID 504720; hit rate 0.32% among 350,000; in the data active = activation above about 50%
Target sequence (P0AE70 whole entry, looked up): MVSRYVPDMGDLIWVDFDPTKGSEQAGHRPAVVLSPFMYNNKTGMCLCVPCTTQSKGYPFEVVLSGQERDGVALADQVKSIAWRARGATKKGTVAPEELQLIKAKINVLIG
Anthrax LF inh2 = blocks Bacillus anthracis lethal factor protease. AID 588501. multiplex microsphere protease cleavage assay, LF. P15917. hit rate 0.12% among 360,000. inhibition, % at 10 µM; also: plate controls were buffer without enzyme for full effect and enzyme alone for no effect
Bead autofluor = counter-screen for toxin protease inhibitors: compound fluorescence; fluorescence intensity (test concentration not listed); hit rate 3.1% among 360,000; compound autofluorescence counterscreen, microsphere flow cytometry; stronger effect = higher value; in the data active = fluorescence intensity above about 16000; inconclusive = no clear call, values can overlap the other calls
Numbers without * were called inactive. Rule as the data show it, unless noted: active = inhibition above about 30%; inconclusive = no clear call, values can overlap the other calls; inactive = below that.

Cc1nn(Cc2ccc(Cl)c(Cl)c2)c(C)c1NC(=O)c1noc2c1CCCCC2 was read as DUSP3 inh -2.4, BoNT F protease -9.1, BoNT-A LC inh2 inconclusive, MazF activator 11.4, Anthrax LF inh2 -0.1 and Bead autofluor 17489*.
COc1ccc(CN(Cc2cc3cc(C)ccc3[nH]c2=O)C(=O)N(C)C)cc1 was read as DUSP3 inh 12.8, BoNT F protease 12.1, BoNT-A LC inh2 0.3, MazF activator -2.2, Anthrax LF inh2 2.4 and Bead autofluor 4427.
Screening COc1ccc(C(=O)N2CCCC(c3nc(-c4ccc(OC)c(OC)c4)no3)C2)c(OC)c1 (stereo not drawn) returned DUSP3 inh 5.0, BoNT F protease 5.4, BoNT-A LC inh2 4.9, MazF activator 1.7, Anthrax LF inh2 -9.3 and Bead autofluor 20939*.
For CCc1ccccc1N1CC(C(=O)Nc2nccs2)CC1=O (stereo not drawn) the results were DUSP3 inh 15.8, BoNT F protease -0.6, BoNT-A LC inh2 -1.1, MazF activator 5.2, Anthrax LF inh2 -4.7 and Bead autofluor 3758.
For CC(=O)Oc1c(/C=C(\C#N)C(N)=O)[nH]c2ccccc12 the results were DUSP3 inh -8.4, BoNT F protease 0.8, BoNT-A LC inh2 0.9, MazF activator 596.7*, Anthrax LF inh2 0.7 and Bead autofluor 2674.
For COc1ccc2c(c1)CCC1C2=NN(/C(C)=C\C(C)=O)C1c1ccc(F)cc1 (stereo not drawn) the results were DUSP3 inh 2.0, BoNT F protease inconclusive, BoNT-A LC inh2 inconclusive, MazF activator 5.1, Anthrax LF inh2 inconclusive and Bead autofluor 34486*.
`CC(Oc1ccc(F)cc1)C(=O)Nc1cc(S(=O)(=O)N2CCOCC2)ccc1N1CCCCC1` (stereo not drawn) gave BoNT F protease -7.6, BoNT-A LC inh2 -0.9, MazF activator 0.0, Anthrax LF inh2 -1.9 and Bead autofluor inconclusive.
`COc1ccc(NC(=O)C2CCN(c3nc(C)cc(C)n3)CC2)cc1` gave DUSP3 inh 16.1, BoNT F protease 6.6, BoNT-A LC inh2 0.9, MazF activator -10.5, Anthrax LF inh2 16.3 and Bead autofluor 9347.
Screening O=C(Oc1cccc(OC(=O)c2ccco2)c1)c1ccco1 returned DUSP3 inh 55.5*, BoNT F protease -2.4, BoNT-A LC inh2 1.2, MazF activator 6.8, Anthrax LF inh2 -7.0 and Bead autofluor 3661.
CC1CCC(C(=O)c2c(O)c3ccccc3oc2=O)CC1 (stereo not drawn) was read as DUSP3 inh 27.3, BoNT F protease 3.9, BoNT-A LC inh2 -0.3, MazF activator -6.8, Anthrax LF inh2 -0.6 and Bead autofluor 20872*.
`CCOc1ccc(CCN2C(=S)N([C@@H](CC(C)C)CN3CCCC3CN3C(=S)NC[C@@H]3Cc3ccc(O)cc3)C[C@@H]2Cc2ccc(O)cc2)cc1` (stereo partly drawn) gave BoNT F protease -2.2, BoNT-A LC inh2 -0.3, MazF activator -11.2, Anthrax LF inh2 -3.5 and Bead autofluor 3654.
For Cc1ccc(NC(=O)CCS(=O)(=O)c2ccc3c(c2)NC(=O)C(C)S3)nc1 (stereo not drawn) the results were DUSP3 inh 60.8, BoNT F protease -3.5, BoNT-A LC inh2 0.7, MazF activator 1.6, Anthrax LF inh2 -3.0 and Bead autofluor 4162.
For CCOc1ncccc1C(=O)OCC(=O)Nc1cc(C)ccc1C the results were DUSP3 inh 17.3, BoNT F protease -0.8, BoNT-A LC inh2 -0.9, MazF activator -11.1, Anthrax LF inh2 -3.5 and Bead autofluor 23113*.
Screening COc1ccc(-c2cn3c(C)c(C(=O)NC(C)C)sc3n2)cc1 returned DUSP3 inh 35.3, BoNT F protease -1.6, BoNT-A LC inh2 -1.1, MazF activator 1.0, Anthrax LF inh2 -7.9 and Bead autofluor 23094*.
Screening CSc1ccc(/C=N/n2c(C)nnc2C)cc1 returned DUSP3 inh 26.2, BoNT F protease 0.8, BoNT-A LC inh2 -0.1, MazF activator 14.3, Anthrax LF inh2 -2.1 and Bead autofluor 2027.
For CCCCCO the results were BoNT F protease -3.6, BoNT-A LC inh2 -0.8, MazF activator -5.8, Anthrax LF inh2 -3.5 and Bead autofluor 6007.
`COc1ccc(S(=O)(=O)Nc2ccccc2SC)cc1C` gave DUSP3 inh -14.8, BoNT F protease -0.7, BoNT-A LC inh2 -0.8, MazF activator 2.9, Anthrax LF inh2 -1.1 and Bead autofluor 23520*.
O=C(c1ccc(Cl)cc1)c1oc2ccccc2c1CS(=O)c1ccccc1 (stereo not drawn) was read as DUSP3 inh 24.5, BoNT F protease -8.0, BoNT-A LC inh2 -2.4, MazF activator -8.3, Anthrax LF inh2 -2.4 and Bead autofluor 20280*.
`CC1=C(C(=O)N(C)C)CC(CC(=O)NC(c2ccccc2)c2ccccc2)C(=O)N1Cc1ccc(F)cc1` (stereo not drawn) gave BoNT F protease -0.8, BoNT-A LC inh2 0.2, MazF activator -0.7, Anthrax LF inh2 -4.0 and Bead autofluor 2885.
Screening CC1=C(C(=O)N(C(C)C)C(C)C)CC(CC(=O)NCCCCc2ccccc2)C(=O)N1CCCN1CCCC1=O (stereo not drawn) returned BoNT F protease -0.9, BoNT-A LC inh2 0.5, Anthrax LF inh2 -1.8 and Bead autofluor 6232.
Nc1nnc(Cc2c[nH]c3ccccc23)s1 was read as DUSP3 inh 25.4, BoNT F protease -2.7, BoNT-A LC inh2 1.4, MazF activator -1.5, Anthrax LF inh2 2.0 and Bead autofluor 23973*.
CSc1ccccc1NC(=O)Nc1ccc(Cl)cc1 was read as DUSP3 inh -8.8, BoNT F protease 8.5, BoNT-A LC inh2 8.7, MazF activator -20.5, Anthrax LF inh2 -9.5 and Bead autofluor 20588*.
Cc1c(CC(=O)O)c(=O)oc2c(C)c(OCc3ccc(F)cc3F)ccc12 was read as DUSP3 inh 10.4, BoNT F protease 6.9, BoNT-A LC inh2 -0.7, MazF activator -4.0, Anthrax LF inh2 -4.6 and Bead autofluor 3764.
`O=C(CCC1CCN(C(=O)CC2=CCCCC2)CC1)NCc1ccc(F)cc1` gave BoNT F protease -2.5, BoNT-A LC inh2 0.2, MazF activator 5.5, Anthrax LF inh2 -3.8 and Bead autofluor 3717.
`COC(=O)CCCCNC(=O)Nc1ccccc1` gave DUSP3 inh 45.7, BoNT F protease -1.2, BoNT-A LC inh2 -0.1, MazF activator -21.2, Anthrax LF inh2 -1.6 and Bead autofluor 1990.
For N#Cc1ccc2ccn(CC(=O)NC3CCCCC3)c2c1 the results were DUSP3 inh 18.2, BoNT F protease 0.4, BoNT-A LC inh2 0.6, MazF activator 13.8, Anthrax LF inh2 -3.5 and Bead autofluor 16380*.
`CCOC(=O)C(Cc1ccc(O)cc1)NC(=O)c1cc2c(cn1)[nH]c1ccccc12` (stereo not drawn) gave BoNT F protease 1.8, BoNT-A LC inh2 -0.3, Anthrax LF inh2 -5.8 and Bead autofluor 6307.
For C[C@H](NC(=O)[C@@H]1Cc2ccccc2CN1)C(=O)NC1CCCCC1 the results were DUSP3 inh 52.7*, BoNT F protease -3.3, BoNT-A LC inh2 -2.0, MazF activator 6.7, Anthrax LF inh2 -3.2 and Bead autofluor 5758.
Cc1oc(-c2ccccc2F)nc1CS(=O)(=O)CC(=O)NCCN1CCCC1 was read as DUSP3 inh 52.7*, BoNT F protease 4.2, BoNT-A LC inh2 0.4, MazF activator -11.6, Anthrax LF inh2 -1.0 and Bead autofluor 5163.
